Screening results as filed in PubChem BioAssay.
A selection: hits, their analogues and other compounds. The true share with any hit is near 3.5%.
MITF primary: MITF inhibitors, primary screen, biochemical, AlphaScreen, human | inhibition, % at 2.6 µM | AlphaScreen MITF homodimerization, bead proximity signal | 650,000 compounds, 0.91% hits | Microphthalmia-associated transcription factor (Homo sapiens), O75030; in the data active = inhibition above about 50%;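 note: 0% = vehicle wells with protein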
TEAD-YAP inh: TEAD-YAP interaction inhibition, primary screen, TEAD-YAP interaction inhibitor project, luminescence, HEK-TIYL cells. TEAD-Gal4/YAP UAS-luciferase luminescence. inhibition, % at 9.12 µM. 640,000 compounds, 1.4% hits. AID 1259422, 2018; in the data active = inhibition above about 32%;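 note: 0% = median of test compound wells and 100% = reference inhibitor wells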
GPR151 activ: activators of human GPR151, primary screen, cell-based, PathHunter beta-arrestin, luminescence. G-protein coupled receptor 151 (Homo sapiens), Q8TDV0. PathHunter beta-arrestin GPR151 cells. activation, % at 11.2 µM. 650,000 compounds, 1% hits; in the data active = activation above about 4.9%;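 note: 0% = median of compound wells and 100% = cells with positive control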
Target sequence (Q8TDV0 whole entry, looked up): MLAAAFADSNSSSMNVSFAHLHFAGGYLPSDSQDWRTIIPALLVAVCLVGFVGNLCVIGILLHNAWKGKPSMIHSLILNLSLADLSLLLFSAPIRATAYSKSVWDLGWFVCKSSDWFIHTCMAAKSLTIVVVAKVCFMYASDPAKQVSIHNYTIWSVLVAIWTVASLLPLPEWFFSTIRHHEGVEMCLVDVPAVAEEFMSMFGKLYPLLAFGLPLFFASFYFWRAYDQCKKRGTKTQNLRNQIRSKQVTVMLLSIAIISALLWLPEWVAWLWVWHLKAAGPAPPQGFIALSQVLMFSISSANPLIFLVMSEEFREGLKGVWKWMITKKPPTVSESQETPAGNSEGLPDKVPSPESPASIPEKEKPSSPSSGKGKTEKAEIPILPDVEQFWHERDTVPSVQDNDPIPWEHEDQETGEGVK
FBW7 act: FBW7 E3 ligase activators, primary screen, biochemical, AlphaScreen, human; 650,000 compounds, 0.13% hits; normalized activity (activation), % at 26.1 µM; F-box/WD repeat-containing protein 7 (Homo sapiens), Q969H0; AlphaScreen FBW7–phospho-cyclin E peptide binding, activator screen; in the data active = normalized activity above about 1.9%;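 note: purified mutant Fbw7 with reduced substrate affinity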
GPR151 confirm: GPR151 activators, triplicate retest, confirmation, cell-based, PathHunter beta-arrestin, luminescence; activation, % at 11.2 µM; shares compounds with GPR151 activ; GPR151 PathHunter beta-arrestin cells, 90 min; % of EA-reagent control over plate median; 6,700 tested, under 10 active;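 active = mean percent activation across replicates above the confirmation screen cutoff of 4.91%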
GPR119 ag: GPR119 activators in beta-arrestin cells, counter-screen for GPR151 activator project, cell-based, PathHunter beta-arrestin, luminescence, triplicate | shares compounds with GPR151 activ | 90 min; 0 = compound-well median, 100 = enzyme-acceptor control | activation, % at 11.2 µM | 6,700 compounds, 0.3% hits;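 active = mean percent activation in the counterscreen above 29.09%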;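 note: counterscreen on off-target GPR119 to flag nonselective hits from the GPR151 activator screen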
An asterisk follows results filed as active; / = not tested or not shown; ! = a repeat was not active.

SMILES	MITF primary	TEAD-YAP inh	GPR151 activ	FBW7 act	GPR151 confirm	GPR119 ag
COc1ccc(NC(=O)/C=C/c2ccc([N+](=O)[O-])cc2)c(OC)c1	-10	2	1	0	/	/
C=COCC(COC=C)(COC=C)COC=C	14	1	5.2*	0	1	1
O=C(COc1ccc(Cl)cc1Cl)N/N=C/c1ccccc1[N+](=O)[O-]	15	-1	0	0	/	/
O=C(COc1ccc(Cl)cc1)Nc1ccc2c(c1)C(=O)N(c1ccccc1)C2=O	8	9	11*	0	0	0
Cc1ccc(-c2cc(C(F)(F)F)n3ncc(C(=O)OC(C)C)c3n2)cc1	-5	9	5.4*	0	0	13
COc1ccc(Br)cc1CN(C)CCc1ccccn1	47	13	0	0	/	/
O=[N+]([O-])/C=C/N1CCOCC1	10	0	5.5*	0	0	-1
CCN(CC)CCNC(=O)c1sc2ncnc(N3CCN(c4ccccc4F)CC3)c2c1C	8	-5	-1	0	/	/
O=C(CCCn1c(=O)c2cccn2c2cccnc21)NC1CCN(Cc2ccccc2)CC1	-8	-13	5.8*	0	-1	-4
CCOc1ccc(C(=O)Nc2cccc(-c3cc4ccccc4oc3=O)c2)cc1Br	6	-12	2	0	/	/
CCCNC(=O)c1n[nH]c2c1CCCC2	15	-50	-4	0	/	/
COc1ccc(CN(C(=O)c2cccs2)C2CCS(=O)(=O)C2)cc1 (stereo unspecified)	14	0	0	0	/	/
O=C(NCc1ccncc1)C1CC12CCN(CC1CC=CCC1)CC2 (stereo unspecified)	2	-19	1	0	/	/
O=C1NC(=S)N/C1=C/c1ccc(-c2cccc(Cl)c2)o1	0	-35	-1	0	/	/
O=C(O)c1cccc(N/N=C/c2cccc3ccccc23)c1	7	11	1	0	/	/
COc1ccc2c(c1)sc(=NC(=O)CS(=O)(=O)c1ccc(F)cc1)n2C	4	6	5.8*	-1	1	8
NC1(C(Cl)(Cl)Cl)Oc2ccc(Cl)cc2O1 (stereo unspecified)	46	11	9.9*	0	0	-3
CC1(C)CC(=O)C2=C(C1)OC(c1ccc(Cl)cc1Cl)C(C#N)=C2N (stereo unspecified)	-4	8	10*	0	1	11
COc1ccccc1CNC(=O)CSc1cc(C)[nH]c(=O)n1	-17	1	12*	0	0	7
O=C(N/N=C/c1cccc([N+](=O)[O-])c1)c1cc(O)c(O)c(O)c1	15	-10	5.7*	0	1	4
CC1=C(C(=O)Nc2nc3ccccc3s2)C(c2ccc(C)cc2)C2=C(CC(C)(C)CC2=O)N1 (stereo unspecified)	-4	15	6.5*	0	1	18
O=C(NCc1ccc(Cl)cc1Cl)c1ccccn1	2	2	7.8*	0	0	3
COc1ccc(C(=O)/C=C(\C)Nc2ccccc2O)cc1	19	-5	-1	0	/	/
O=C(O)CN=C(NS(=O)(=O)c1ccccc1)c1ccccc1	-2	14	4.9*!	0	0	13
C#C[C@]1(O)CC[C@H]2[C@@H]3CCc4cc(O)ccc4[C@H]3CC[C@@]21C	-5	/	2	0	/	/
SMILES	MITF primary	TEAD-YAP inh	GPR151 activ	FBW7 act	GPR151 confirm	GPR119 ag
CCOC(=O)N1CCN(c2c(NCc3ccc(Cl)cc3)c(=O)c2=O)CC1	2	53*	4.9*	0	0	-8
c1ccc2oc(NC3=NCN(C4CCCCC4)CN3)nc2c1	-9	-13	9.9*	0	1	4
Fc1cc(-c2nc(Nc3ccc(N4CCOCC4)cc3)ncc2F)cc(N2CCOCC2)c1	-2	1	1	0	/	/
Nc1cccc(-c2cc(C(=O)O)c3cc(Br)ccc3n2)c1	7	-1	6.7*	0	-1	-12
CN(Cc1nccs1)C(=O)CN1Cc2ccccc2OC(c2ccccc2F)C1 (stereo unspecified)	3	2	6.6*	1	1	12
Nn1c(SCc2nc3ccccc3[nH]2)nnc1-c1ccco1	5	1	0	0	/	/
Cc1cc(C)cc(NC(=O)Cn2cnc3c(cnn3-c3ccc(F)cc3)c2=O)c1	3	-9	3	0	/	/
COc1cccc(CN2CCN(Cc3cc(Cl)c(O)c(OC)c3)CC2CCO)c1 (stereo unspecified)	-12	-17	6.3*	0	1	6
C[C@H]1[C@H](C)CC[C@]2(CO)CC[C@]3(C)C(=CC[C@@H]4[C@@]5(C)CC[C@H](O)C(C)(C)[C@@H]5CC[C@]43C)[C@H]12	-2	-16	0	0	/	/
CCOc1ccc(S(=O)(=O)n2cnc3ccccc32)cc1C	9	1	0	0	/	/
COCCOC(=O)c1c(C)oc2ccc(OC(C)C(=O)O)cc12 (stereo unspecified)	-2	-1	-1	0	/	/
Fc1cccc(-c2cnn3c(NCc4ccco4)ccnc23)c1	18	-56	-2	1	/	/
O=C(CCc1c[nH]c2ccccc12)Nn1c(SCc2cccc([N+](=O)[O-])c2)nc2ccccc2c1=O	4	-3	0	0	/	/
Cc1ccc(-n2cnc3cc(C(=O)NCCc4ccccc4)ccc32)c(C)c1	-7	6	5.5*	0	0	-12
c1cc(-n2cnc(N3CCOCC3)n2)ccc1Nc1ncc2ccc(N3CCOCC3)cc2n1	-1	1	2	0	/	/
c1ccc2c(c1)ccc1nnc(-c3c[nH]c4ccccc34)n12	18	7	-1	0	/	/
c1cncc(-c2noc(C34CC5CC(CC(C5)C3)C4)n2)c1	-10	-3	6.9*	0	2	0
CC(NS(=O)(=O)c1ccc2c(c1)NC(=O)CC(=O)N2)c1ccccc1 (stereo unspecified)	-7	-1	8.3*	0	1	12
Cc1ccc(N(CC(=O)Nc2ccccc2C(C)C)S(C)(=O)=O)cc1	10	2	6.5*	0	1	5
CCNC(=O)C(=O)NCC1CCCN1S(=O)(=O)c1ccccc1 (stereo unspecified)	23	0	7.2*	0	-1	1
FC(F)(F)c1ccc(Cn2cnc3c(Nc4ccc(N5CCOCC5)cc4)nc(-c4ccccc4)nc32)cc1	15	0	5.2*	0	-1	-12
